Reference: PubChem BioAssay (NCI)
Compounds without any hit were thinned out: in the full panel of roughly 83,000, 20% have a hit.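 Treatment: one concentration, 48 hours, 96-well format. Scoring: percent growth, with anything below 10 considered active.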 Unmarked numbers belong to inactive results. Activity calls are given as the source filed them.

Key:
Test in all cases: NCI-60 one-dose screen, 48 h (100 = growth as untreated, 0 = no growth, -100 = all killed)
Settings in all cases: 10 µM unless noted
NCI-H23 lung = tested on: NCI-H23 lung
NCI-H226 lung = tested on: NCI-H226 lung
NCI-H322M lung = tested on: NCI-H322M lung
HOP-62 NSCLC = tested on: HOP-62 NSCLC
NCI-H460 lung = tested on: NCI-H460 lung
HOP-92 NSCLC = tested on: HOP-92 NSCLC
NCI-H522 lung = tested on: NCI-H522 lung
A549/ATCC NSCLC = tested on: A549/ATCC NSCLC
786-0 renal = tested on: 786-0 renal
COLO 205 colon = tested on: COLO 205 colon
DU-145 prostate = tested on: DU-145 prostate
K-562 leukemia = tested on: K-562 leukemia
MALME-3M melanoma = tested on: MALME-3M melanoma
MDA-MB-231 breast = tested on: MDA-MB-231 breast
RXF 393 renal = tested on: RXF 393 renal
SF-268 CNS = tested on: SF-268 CNS
SF-295 CNS = tested on: SF-295 CNS
SF-539 CNS = tested on: SF-539 CNS
UACC-257 melanoma = tested on: UACC-257 melanoma
M14 melanoma = tested on: M14 melanoma

Row | SMILES | growth (NCI-H23 lung) | growth (NCI-H226 lung) | growth (NCI-H322M lung) | growth (HOP-62 NSCLC) | growth (NCI-H460 lung) | growth (HOP-92 NSCLC) | growth (NCI-H522 lung) | growth (A549/ATCC NSCLC) | growth (786-0 renal) | growth (COLO 205 colon) | growth (DU-145 prostate) | growth (K-562 leukemia) | growth (MALME-3M melanoma) | growth (MDA-MB-231 breast) | growth (RXF 393 renal) | growth (SF-268 CNS) | growth (SF-295 CNS) | growth (SF-539 CNS) | growth (UACC-257 melanoma) | growth (M14 melanoma)
1 | CCOC(=O)c1nc2c3ccccc3ccn2c1C(=O)OC | 97.2% | 97.2% | 95.6% | 95.5% | 103% | 103% | 90.6% | 92.8% | 93.8% | 104% | 104% | 113% | 100% | 99.9% | 93.8% | 101% | 106% | 100% | 102% | 107%
2 | Cc1cccc(C[C@H](NC(=O)Nc2ccc(Cl)cc2F)C(=O)N[C@@H]2C(=O)N3C[C@H](O)C[C@H]3C(=O)N3CCN(C)C[C@H]3C(=O)N[C@@H](C)C(=O)N3C[C@H](C)C[C@H]3C(=O)O[C@H]2C)c1 | 35.3% | 45.2% | 65.7% | 34.3% | 27.7% | 33.2% | 33.2% | 35.6% | 66.6% | 11.2% | 36.3% | 24.4% | 42.9% | 22.4% | 81.7% | 30% | 19.7% | 53.8% | 22.6% | 63.5%
3 | COc1ccc(/C=C/C(=C/c2c(O)[nH]c3cc(Br)ccc23)N=O)cc1 | 111% | 103% | 113% | 111% | 108% | 116% | 105% | 104% | 112% | 126% | 114% | 89.1% | 95.4% | 101% | 130% | 107% | 107% | 99.4% | 114% | 115%
4 | O=C1NC(=O)C(Cc2ccc(OCc3ccc(-c4cc(F)c(F)c(F)c4)cc3)cc2)S1 (stereo not given) | 80.9% | 82.5% | 92.4% | 91.7% | 92% | 98.2% | 49.5% | 73.2% | 95.5% | 97.6% | 95.1% | 65% | 93% | 76.7% | 102% | 78.5% | 85.7% | 85% | 90.7% | 94.8%
5 | Cc1nc(Cl)c2c(n1)N(C)c1ccc(Cl)cc1C(C)C2 (stereo not given) | 92.5% | 87.7% | 97.1% | 90.4% | 92.3% | 66% | 77.8% | 84.6% | 90% | 97.3% | 105% | 77.3% | 95.6% | 77.1% | 101% | 88.9% | 91.2% | 96.5% | 88% | 86.9%
6 | C=C(C)[C@@H]1CC[C@]2(COCCC#N)CC[C@]3(C)[C@H](CC[C@@H]4[C@@](C)(CCCNCCC#N)[C@H](C(=C)C)CC[C@]43C)[C@@H]12 | 29% [100 µM] | 42.6% [100 µM] | 72.2% [100 µM] | 77.8% [100 µM] | 9.8% [100 µM] (active) | -14.6% [100 µM] (active) | -6.77% [100 µM] (active) | 50.4% [100 µM] | 16.1% [100 µM] | 11.3% [100 µM] | 46.4% [100 µM] | 7.57% [100 µM] (active) | -47.8% [100 µM] (active) | 13.9% [100 µM] | -11.8% [100 µM] (active) | 53% [100 µM] | 65.2% [100 µM] | -20% [100 µM] (active) | 27.6% [100 µM] | 32.4% [100 µM]
7 | CCCCC(CC)COC(=O)C[N+](C)(C)CCOC(c1ccccc1)c1ccccc1 (stereo not given) | 42% | 54.1% | 88.7% | 60.6% | 65.2% | -12.2% (active) | -24.5% (active) | 88.3% | 77.7% | -28% (active) | 85.1% | 14.6% | 30.8% | 29.3% | -4.09% (active) | 49% | 74.4% | 69.7% | 2.69% (active) | 20.3%
8 | Cn1ncc2c(Nc3ccc(O)cc3)nc(Cl)nc21 | 107% | 91.2% | 96.6% | 95.8% | 108% | 104% | 88% | 96% | 111% | 108% | 113% | 90.5% | 128% | 93.7% | 96% | 97.7% | 109% | 96.6% | 105% | 111%
9 | O=[N+]([O-])c1cc(CCl)ccc1OCCBr | 102% | 94.8% | 104% | 105% | 101% | 98.6% | 96.1% | 104% | 103% | 107% | 95.7% | 115% | 107% | 108% | 110% | 101% | 99.7% | 97.9% | 105% | 98.3%
10 | COc1ccc(-c2nc3ccccn3c2/C=C/C(=O)c2cc(OC)c(OC)c(OC)c2)cc1OC | 16.3% | 23.3% | 51.3% | 28.5% | 0.623% (active) | -22.5% (active) | -5.63% (active) | 20.7% | 24.7% | 17.9% | 12.7% | 14.6% | 45.9% | 21.4% | 27.8% | 26.2% | 4.4% (active) | -25.1% (active) | 52.8% | 13.4%
11 | C#CCC(C(=O)OCC)C(=O)OCC | 100% | 98.5% | 100% | 102% | 109% | 108% | 99.1% | 100% | 107% | 105% | 101% | 102% | 110% | 101% | 128% | 104% | 103% | 101% | 108% | 105%
12 | Cc1cnc([C@]23CC[C@@H](C)[C@H](C)[C@H]2C2=CC[C@@H]4[C@@]5(C)Cc6c([nH]c7ccccc67)C(C)(C)[C@@H]5CC[C@@]4(C)[C@]2(C)CC3)o1 | 27.8% [100 µM] | 59.2% [100 µM] | 37% [100 µM] | 43.8% [100 µM] | 16.7% [100 µM] | 30.5% [100 µM] | 79.5% [100 µM] | 28.8% [100 µM] | 27% [100 µM] | 43% [100 µM] | 69.9% [100 µM] | 38.3% [100 µM] | 59.1% [100 µM] | 38.3% [100 µM] | 101% [100 µM] | 36.1% [100 µM] | 31.7% [100 µM] | 6.53% [100 µM] (active) | 61.5% [100 µM] | 28.4% [100 µM]
13 | c1ccc(-c2n[nH]c(-c3ccccn3)n2)nc1 | 102% | 118% | 121% | 104% | 106% | 94% | 96.8% | 105% | 97% | 143% | 133% | 104% | 107% | 116% | 95.7% | 140% | 98.1% | 106% | 106% | 111%
14 | COc1cc2c(c(OC)c1OC)-c1cc(I)c(O)cc1[C@@H](NC(C)=O)CC2 | 48.8% | 5.87% (active) | 70.3% | 42% | 3.02% (active) | 62.1% | -12.2% (active) | 14.9% | 29.7% | -64% (active) | 16.9% | 25.6% | 80.2% | 7.04% (active) | 37.7% | 8.91% (active) | 22.4% | -27.8% (active) | 61.9% | 14.4%
15 | COc1ccc2nc3c(cc2c1)C(=O)CC(C(F)(F)F)C3 (stereo not given) | 50.5% | 39.8% | 37.4% | 47.7% | 10.5% | 66.2% | 31.1% | 39.3% | 53.7% | 9.86% (active) | 4.31% (active) | 16.7% | 49.6% | 60% | -1.91% (active) | 57.4% | 45.3% | 22.6% | 82% | 8.65% (active)
